Results reported in PubChem BioAssay (NCATS).
Inconclusive results are not listed. Activity calls are given as the source filed them. Unless noted, calls come from the whole dose curve; as a rule, active = well fitted inhibition curve with a large enough effect; inconclusive = small, poorly fitted or top-dose-only effect; inactive = flat fitted curve, though single readings scatter.

Experiments:
[1] = qHTS drug screen for cell cycle checkpoint inhibitors in PARPi-resistant BRCA-mutant ovarian cancer cell lines. (AID 1963452; calls by dose curve); conditions: PEO1/OlaR viability, CellTiter-Glo luminescence, 96 h, stronger effect = lower value
Outline: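 PEO1, PEO4 and PEO1/OlaR ovarian cancer cells, 600 per well, exposed 96 h at 37C to a dilution series. Viability read by CellTiter-Glo luminescence, normalized to DMSO and empty wells; activity summarized as Z-AUC.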

[2] = qHTS profiling for inhibitors of Plasmodium falciparum proliferation (AID 504749); note: nearly all actives have a fitted effect of over 60% in size; note: potency is the fitted concentration of half-maximal effect;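 for activity, negative = inhibition: 0% = DMSO vehicle and full inhibition = artemisinin control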; conditions: P. falciparum in erythrocytes, SYBR Green DNA, 72 h
Outline: (§1)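 Each compound contacts P. falciparum-infected red blood cells for 72 h at 37 C; lysis buffer (Tris, EDTA, saponin, Triton X, SYBR Green I) is added and fluorescence measured next morning; values normalized to controls.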

3D7 = experiment: as above; conditions: P. falciparum in erythrocytes, SYBR Green DNA, 72 h; series mostly up to 28.7 µM
Outline: as §1

7G8 = experiment: as above; conditions: P. falciparum in erythrocytes, SYBR Green DNA, 72 h; series mostly up to 28.7 µM
Outline: as §1

AA1029 = experiment: as above; conditions: P. falciparum in erythrocytes, SYBR Green DNA, 72 h; series mostly up to 28.7 µM
Outline: as §1

AS120 = experiment: as above; conditions: P. falciparum in erythrocytes, SYBR Green DNA, 72 h; series mostly up to 28.7 µM
Outline: as §1

ATS189 = experiment: as above; conditions: P. falciparum in erythrocytes, SYBR Green DNA, 72 h; series mostly up to 28.7 µM
Outline: as §1

ATS95 = experiment: as above; conditions: P. falciparum in erythrocytes, SYBR Green DNA, 72 h; series mostly up to 28.7 µM
Outline: as §1

C2A = experiment: as above; conditions: P. falciparum in erythrocytes, SYBR Green DNA, 72 h; series mostly up to 28.7 µM
Outline: as §1

CP185 = experiment: as above; conditions: P. falciparum in erythrocytes, SYBR Green DNA, 72 h; series mostly up to 28.7 µM
Outline: as §1

CP191 = experiment: as above; conditions: P. falciparum in erythrocytes, SYBR Green DNA, 72 h; series mostly up to 28.7 µM
Outline: as §1

CP192 = experiment: as above; conditions: P. falciparum in erythrocytes, SYBR Green DNA, 72 h; series mostly up to 28.7 µM
Outline: as §1

CP194 = experiment: as above; conditions: P. falciparum in erythrocytes, SYBR Green DNA, 72 h; series mostly up to 28.7 µM
Outline: as §1

CP201 = experiment: as above; conditions: P. falciparum in erythrocytes, SYBR Green DNA, 72 h; series mostly up to 28.7 µM
Outline: as §1

CP203 = experiment: as above; conditions: P. falciparum in erythrocytes, SYBR Green DNA, 72 h; series mostly up to 28.7 µM
Outline: as §1

CP211 = experiment: as above; conditions: P. falciparum in erythrocytes, SYBR Green DNA, 72 h; series mostly up to 28.7 µM
Outline: as §1

CP215 = experiment: as above; conditions: P. falciparum in erythrocytes, SYBR Green DNA, 72 h; series mostly up to 28.7 µM
Outline: as §1

CP217 = experiment: as above; conditions: P. falciparum in erythrocytes, SYBR Green DNA, 72 h; series mostly up to 28.7 µM
Outline: as §1

[3] = at 28.7 µM (top of the series), parasite line A
[4] = at 28.7 µM (top of the series), parasite line B

CCCN(CCC)C(=O)C(CCC(=O)O)NC(=O)c1ccccc1 (centres undefined)
0.633: Z-AUC ([1]; measured here: PEO1 parental Z-AUC)
0.925: Z-AUC ([1]; measured here: PEO4 Z-AUC)
inactive: Z-AUC [1] 0.987

FC(F)(F)c1ccccc1-n1ccnc1
inactive: activity, negative = inhibition [2, 3] 11.5% | activity, negative = inhibition [2, 4] -3.4% | Potency (3D7) | Potency (7G8) | Potency (AA1029) | Potency (AS120) | Potency (ATS189) | Potency (ATS95) | Potency (C2A) | Potency (CP185) | Potency (CP191) | Potency (CP192) | Potency (CP194) | Potency (CP201) | Potency (CP203) | Potency (CP211) | Potency (CP215) | Potency (CP217)

OCCN1CCN(CCCN2c3ccccc3C=Cc3ccccc32)CC1
active: Potency ([2]; parasite line A) 8.91 µM | Potency ([2]; parasite line B) 11.2 µM | Potency (3D7) 11.2 µM | Potency (7G8) 2 µM | Potency (AA1029) 4.47 µM | Potency (AS120) 4.47 µM | Potency (ATS189) 5.01 µM | Potency (ATS95) 5.01 µM | Potency (C2A) 11.2 µM | Potency (CP185) 12.6 µM | Potency (CP191) 4.47 µM | Potency (CP192) 10.7 µM | Potency (CP194) 7.57 µM | Potency (CP203) 6.75 µM | Potency (CP211) 12 µM | Potency (CP215) 8.49 µM | Potency (CP217) 7.08 µM

Cc1nc2c([nH]1)c(=O)n(C)c(=O)n2Cc1ccco1
inactive: activity, negative = inhibition [2, 3] -3.89% | activity, negative = inhibition [2, 4] -2.06% | Potency (3D7) | Potency (7G8) | Potency (AA1029) | Potency (AS120) | Potency (ATS189) | Potency (ATS95) | Potency (C2A) | Potency (CP185) | Potency (CP191) | Potency (CP192) | Potency (CP194) | Potency (CP201) | Potency (CP211) | Potency (CP215) | Potency (CP217)

O=C1NCN(c2ccccc2)C12CCN(CCCC(c1ccc(F)cc1)c1ccc(F)cc1)CC2
active: Potency ([2]; parasite line A) 3.16 µM | Potency ([2]; parasite line B) 7.94 µM | Potency (3D7) 3.55 µM | Potency (7G8) 3.16 µM | Potency (AA1029) 5.01 µM | Potency (AS120) 4.47 µM | Potency (ATS189) 10 µM | Potency (ATS95) 8.91 µM | Potency (C2A) 7.08 µM | Potency (CP185) 10 µM | Potency (CP191) 5.62 µM | Potency (CP217) 8.91 µM

CN(C)C(=O)Oc1cccc([N+](C)(C)C)c1
inactive: activity, negative = inhibition [2, 3] 4.77% | activity, negative = inhibition [2, 4] -6.35% | Potency (3D7) | Potency (7G8) | Potency (AA1029) | Potency (AS120) | Potency (ATS189) | Potency (ATS95) | Potency (C2A) | Potency (CP185) | Potency (CP191) | Potency (CP192) | Potency (CP194) | Potency (CP201) | Potency (CP211) | Potency (CP217)

OCCN1CCN(CC/C=C2/c3ccccc3Sc3ccc(C(F)(F)F)cc32)CC1
active: Potency ([2]; parasite line A) 8.91 µM | Potency ([2]; parasite line B) 11.2 µM | Potency (3D7) 12.6 µM | Potency (7G8) 3.16 µM | Potency (AA1029) 8.91 µM | Potency (AS120) 11.2 µM | Potency (ATS189) 7.94 µM | Potency (CP191) 5.01 µM | Potency (CP192) 9.53 µM | Potency (CP194) 7.57 µM | Potency (CP201) 10.7 µM | Potency (CP211) 5.36 µM | Potency (CP215) 12 µM

CN(C)CCCN1c2ccccc2Sc2ccccc21
inactive: activity, negative = inhibition ([2]; at 12.8 µM (top of the series), parasite line A) 8.14% | activity, negative = inhibition ([2]; at 12.8 µM (top of the series), parasite line B) 20.7% | Potency (3D7) | Potency (CP191) | Potency (CP192)
active: Potency (7G8) 3.16 µM | Potency (AA1029) 3.16 µM | Potency (CP203) 4.05 µM

COc1ccc(CN(CCN(C)C)c2ccccn2)cc1
inactive: activity, negative = inhibition [2, 3] -7.89% | activity, negative = inhibition [2, 4] -2.95% | Potency (3D7) | Potency (7G8) | Potency (AS120) | Potency (ATS189) | Potency (C2A) | Potency (CP185) | Potency (CP191) | Potency (CP192) | Potency (CP201) | Potency (CP211) | Potency (CP215) | Potency (CP217)

O=c1[nH]c(=O)n([C@H]2C[C@H](O)[C@@H](CO)O2)cc1Br
inactive: activity, negative = inhibition [2, 3] -7.76% | activity, negative = inhibition [2, 4] -6.27% | Potency (3D7) | Potency (7G8) | Potency (AA1029) | Potency (AS120) | Potency (ATS189) | Potency (ATS95) | Potency (C2A) | Potency (CP185) | Potency (CP191) | Potency (CP192) | Potency (CP194) | Potency (CP201) | Potency (CP211) | Potency (CP215) | Potency (CP217)

CC(=O)Nc1nnc(S(N)(=O)=O)s1
inactive: activity, negative = inhibition [2, 3] -9.91% | activity, negative = inhibition [2, 4] 6.59% | Potency (3D7) | Potency (7G8) | Potency (AA1029) | Potency (AS120) | Potency (ATS189) | Potency (ATS95) | Potency (C2A) | Potency (CP185) | Potency (CP191) | Potency (CP192) | Potency (CP194) | Potency (CP201) | Potency (CP211) | Potency (CP215) | Potency (CP217)

NC(N)=NC(=O)Cc1c(Cl)cccc1Cl
active: Potency ([2]; parasite line A) 5.62 µM | Potency ([2]; parasite line B) 5.01 µM | Potency (7G8) 12.6 µM | Potency (CP191) 8.91 µM | Potency (CP217) 6.31 µM
inactive: Potency (3D7)

CCCCOCCOCCOCc1cc2c(cc1CCC)OCO2
inactive: activity, negative = inhibition [2, 3] 4.14% | activity, negative = inhibition [2, 4] 5.71% | Potency (3D7) | Potency (7G8) | Potency (AA1029) | Potency (AS120) | Potency (ATS189) | Potency (ATS95) | Potency (C2A) | Potency (CP185) | Potency (CP191) | Potency (CP192) | Potency (CP194) | Potency (CP201) | Potency (CP211) | Potency (CP215) | Potency (CP217)

CC(N=C(NC#N)Nc1ccncc1)C(C)(C)C (centres undefined)
inactive: activity, negative = inhibition [2, 3] -3.66% | activity, negative = inhibition [2, 4] -7.16% | Potency (3D7) | Potency (7G8) | Potency (AA1029) | Potency (AS120) | Potency (ATS189) | Potency (ATS95) | Potency (C2A) | Potency (CP185) | Potency (CP191) | Potency (CP192) | Potency (CP194) | Potency (CP201) | Potency (CP211) | Potency (CP215) | Potency (CP217)

NCCCNCCSP(=O)(O)O
inactive: activity, negative = inhibition [2, 3] 8.13% | activity, negative = inhibition [2, 4] 13.6% | Potency (3D7) | Potency (7G8) | Potency (AA1029) | Potency (AS120) | Potency (ATS189) | Potency (ATS95) | Potency (C2A) | Potency (CP185) | Potency (CP191) | Potency (CP192) | Potency (CP194) | Potency (CP201) | Potency (CP211) | Potency (CP215) | Potency (CP217)
